# Results taken from paper PMC7862700, “An all-to-all approach to the identification of sequence-specific readers for epigenetic DNA modifications on cytosine”.
# Experiments:
# Assay in all cases: DAPPL (digital affinity profiling via proximity ligation, sequencing); 10 mM Tris-HCl pH 7.5, 50 mM NaCl, 1 mM DTT, 4% glycerol, room temperature, 30 min; GST-TFs on glutathione beads, 16-mer random dsDNA library, 0.1% formaldehyde crosslink after washing; high values mean tight binding
# Conditions in all cases: protein: recombinant; tags: N-terminal GST; dsDNA, one strand shown
# [1] = target: T1, FLI1 (Homo sapiens, UniProt Q01543 1-452)
# T1 sequence: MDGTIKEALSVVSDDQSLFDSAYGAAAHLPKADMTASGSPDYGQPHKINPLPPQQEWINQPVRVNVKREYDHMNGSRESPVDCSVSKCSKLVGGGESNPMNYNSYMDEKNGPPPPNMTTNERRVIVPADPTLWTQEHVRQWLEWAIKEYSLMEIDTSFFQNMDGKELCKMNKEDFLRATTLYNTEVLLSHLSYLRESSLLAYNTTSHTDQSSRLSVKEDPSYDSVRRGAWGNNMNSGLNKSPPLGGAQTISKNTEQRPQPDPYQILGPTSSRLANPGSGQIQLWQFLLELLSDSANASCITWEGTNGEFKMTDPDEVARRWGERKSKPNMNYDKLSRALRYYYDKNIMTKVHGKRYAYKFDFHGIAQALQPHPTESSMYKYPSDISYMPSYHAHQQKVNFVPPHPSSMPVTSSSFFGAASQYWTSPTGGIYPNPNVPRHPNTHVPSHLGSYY
# Procedure, shortened: (§1)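 Yeast served to express human transcription factors as GST fusions, which were then captured on glutathione beads and labelled with DNA barcodes. Pooled with a tag-only sample, they were incubated with 200 nmole of a 16-mer random double-stranded DNA library for 30 min at room temperature in Tris/NaCl/DTT/glycerol buffer, washed, crosslinked with 0.1% formaldehyde, ligated by proximity, amplified by PCR and sequenced. Dividing each hexamer's read frequency for a factor by its frequency for the tag-only sample gives the binding signal.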
# [2] = target: T2, ELK1 (Homo sapiens, UniProt P19419 1-428)
# T2 sequence: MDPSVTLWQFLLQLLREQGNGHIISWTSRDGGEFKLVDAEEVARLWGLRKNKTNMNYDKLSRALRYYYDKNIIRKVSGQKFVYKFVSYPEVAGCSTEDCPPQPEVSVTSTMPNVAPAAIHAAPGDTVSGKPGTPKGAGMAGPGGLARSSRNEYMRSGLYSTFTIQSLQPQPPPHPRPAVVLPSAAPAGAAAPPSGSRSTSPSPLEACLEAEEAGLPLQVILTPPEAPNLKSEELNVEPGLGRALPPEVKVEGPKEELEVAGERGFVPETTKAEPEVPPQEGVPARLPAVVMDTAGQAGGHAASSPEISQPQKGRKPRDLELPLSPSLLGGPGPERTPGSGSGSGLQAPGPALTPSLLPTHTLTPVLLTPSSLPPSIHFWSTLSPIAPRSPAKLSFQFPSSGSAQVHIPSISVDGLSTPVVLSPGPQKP
# Procedure, shortened: as §1
# [3] = target: T3, GABPA (Homo sapiens, UniProt Q06546 1-454)
# T3 sequence: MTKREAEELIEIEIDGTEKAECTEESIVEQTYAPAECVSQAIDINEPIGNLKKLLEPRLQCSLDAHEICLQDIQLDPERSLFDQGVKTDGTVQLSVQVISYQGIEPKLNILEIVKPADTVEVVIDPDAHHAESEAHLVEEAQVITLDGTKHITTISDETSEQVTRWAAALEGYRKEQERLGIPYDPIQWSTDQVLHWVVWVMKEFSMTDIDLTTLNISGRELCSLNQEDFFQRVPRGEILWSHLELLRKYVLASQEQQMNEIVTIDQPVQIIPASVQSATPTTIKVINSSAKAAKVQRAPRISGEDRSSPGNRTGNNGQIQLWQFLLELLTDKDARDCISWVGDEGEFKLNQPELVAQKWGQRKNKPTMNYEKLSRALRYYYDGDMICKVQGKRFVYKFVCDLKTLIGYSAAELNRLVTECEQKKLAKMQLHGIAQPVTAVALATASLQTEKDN
# Procedure, shortened: as §1
# [4] = target: ELF1 (Homo sapiens, UniProt P32519 1-619)
# Procedure, shortened: as §1
# [5] = target: T4, EHF (Homo sapiens, UniProt Q9NZC4 1-300)
# T4 sequence: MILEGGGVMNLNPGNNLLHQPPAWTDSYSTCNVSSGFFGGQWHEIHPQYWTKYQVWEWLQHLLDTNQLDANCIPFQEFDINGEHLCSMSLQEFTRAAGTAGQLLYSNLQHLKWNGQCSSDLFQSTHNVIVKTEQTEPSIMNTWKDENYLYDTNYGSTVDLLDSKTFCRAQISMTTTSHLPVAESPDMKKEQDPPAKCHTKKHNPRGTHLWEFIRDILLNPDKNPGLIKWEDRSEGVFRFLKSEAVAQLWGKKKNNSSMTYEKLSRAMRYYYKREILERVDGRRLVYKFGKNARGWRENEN
# Procedure, shortened: as §1
# [6] = target: SPI1 (Homo sapiens, UniProt P17947 1-270)
# Procedure, shortened: as §1
# [7] = target: T5, SPIC (Homo sapiens, UniProt Q8N5J4 1-248)
# T5 sequence: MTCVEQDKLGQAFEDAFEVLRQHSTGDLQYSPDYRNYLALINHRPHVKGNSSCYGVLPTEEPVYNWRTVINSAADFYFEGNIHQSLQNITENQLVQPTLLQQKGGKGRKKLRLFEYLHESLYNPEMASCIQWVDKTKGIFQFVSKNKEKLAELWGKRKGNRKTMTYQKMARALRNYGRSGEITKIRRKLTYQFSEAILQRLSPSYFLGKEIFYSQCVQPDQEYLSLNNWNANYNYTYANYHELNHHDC
# Procedure, shortened: as §1
# [8] = target: ELF4 (Homo sapiens, UniProt Q99607 1-663)
# Procedure, shortened: as §1
# [9] = target: T6, ELK4 (Homo sapiens, UniProt P28324-2 1-405)
# T6 sequence: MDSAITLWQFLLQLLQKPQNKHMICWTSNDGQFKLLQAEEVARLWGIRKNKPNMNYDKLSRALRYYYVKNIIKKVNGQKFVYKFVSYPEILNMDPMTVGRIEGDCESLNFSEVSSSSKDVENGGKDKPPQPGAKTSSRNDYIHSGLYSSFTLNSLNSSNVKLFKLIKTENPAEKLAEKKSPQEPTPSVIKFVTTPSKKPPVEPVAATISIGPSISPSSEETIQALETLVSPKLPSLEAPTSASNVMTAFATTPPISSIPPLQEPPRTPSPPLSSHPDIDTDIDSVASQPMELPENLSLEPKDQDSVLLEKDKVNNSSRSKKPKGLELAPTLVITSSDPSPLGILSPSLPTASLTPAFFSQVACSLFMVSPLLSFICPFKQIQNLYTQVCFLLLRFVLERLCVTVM
# Procedure, shortened: as §1
# [10] = target: T7, ELF3 (Homo sapiens, UniProt P78545 1-371)
# T7 sequence: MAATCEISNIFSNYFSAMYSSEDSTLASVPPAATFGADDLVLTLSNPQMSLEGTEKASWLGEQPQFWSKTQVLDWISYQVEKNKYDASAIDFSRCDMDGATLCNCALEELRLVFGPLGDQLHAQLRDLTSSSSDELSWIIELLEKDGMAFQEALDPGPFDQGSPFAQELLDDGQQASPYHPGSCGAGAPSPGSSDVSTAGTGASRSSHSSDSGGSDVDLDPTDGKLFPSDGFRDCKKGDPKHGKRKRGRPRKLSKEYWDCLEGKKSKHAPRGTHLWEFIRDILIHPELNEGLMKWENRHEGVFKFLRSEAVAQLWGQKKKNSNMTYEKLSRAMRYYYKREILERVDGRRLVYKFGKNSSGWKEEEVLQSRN
# Procedure, shortened: as §1
# [11] = target: T8, ERF (Homo sapiens, UniProt P50548 1-548)
# T8 sequence: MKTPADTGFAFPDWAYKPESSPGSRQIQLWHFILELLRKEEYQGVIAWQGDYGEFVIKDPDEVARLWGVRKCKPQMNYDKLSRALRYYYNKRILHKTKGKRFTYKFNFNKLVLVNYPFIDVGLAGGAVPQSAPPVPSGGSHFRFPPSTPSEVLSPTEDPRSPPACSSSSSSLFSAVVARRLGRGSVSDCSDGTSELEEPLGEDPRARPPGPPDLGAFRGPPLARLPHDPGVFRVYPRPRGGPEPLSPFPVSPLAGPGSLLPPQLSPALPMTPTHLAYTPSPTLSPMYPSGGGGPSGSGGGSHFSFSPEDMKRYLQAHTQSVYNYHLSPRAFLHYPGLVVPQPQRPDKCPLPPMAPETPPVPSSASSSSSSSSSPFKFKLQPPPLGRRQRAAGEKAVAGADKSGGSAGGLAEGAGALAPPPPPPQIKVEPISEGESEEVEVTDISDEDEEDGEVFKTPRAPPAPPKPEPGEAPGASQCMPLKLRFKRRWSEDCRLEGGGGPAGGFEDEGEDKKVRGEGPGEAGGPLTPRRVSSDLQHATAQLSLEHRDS
# Procedure, shortened: as §1
# [12] = target: T9, ETV7 (Homo sapiens, UniProt Q9Y603 1-341)
# T9 sequence: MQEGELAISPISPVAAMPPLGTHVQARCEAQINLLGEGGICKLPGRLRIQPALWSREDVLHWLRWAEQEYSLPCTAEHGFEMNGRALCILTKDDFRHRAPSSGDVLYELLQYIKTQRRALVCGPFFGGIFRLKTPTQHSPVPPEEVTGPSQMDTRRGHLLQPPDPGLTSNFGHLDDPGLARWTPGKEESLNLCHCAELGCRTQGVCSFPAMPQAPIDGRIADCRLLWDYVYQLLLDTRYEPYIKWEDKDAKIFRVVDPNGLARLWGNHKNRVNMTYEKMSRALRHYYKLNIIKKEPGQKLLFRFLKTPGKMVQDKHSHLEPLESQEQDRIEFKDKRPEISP
# Procedure, shortened: as §1
# [13] = target: ETV6 (Homo sapiens, UniProt P41212 1-452)
# Procedure, shortened: as §1
# [14] = target: T10, ELK3 (Homo sapiens, UniProt P41970 1-407)
# T10 sequence: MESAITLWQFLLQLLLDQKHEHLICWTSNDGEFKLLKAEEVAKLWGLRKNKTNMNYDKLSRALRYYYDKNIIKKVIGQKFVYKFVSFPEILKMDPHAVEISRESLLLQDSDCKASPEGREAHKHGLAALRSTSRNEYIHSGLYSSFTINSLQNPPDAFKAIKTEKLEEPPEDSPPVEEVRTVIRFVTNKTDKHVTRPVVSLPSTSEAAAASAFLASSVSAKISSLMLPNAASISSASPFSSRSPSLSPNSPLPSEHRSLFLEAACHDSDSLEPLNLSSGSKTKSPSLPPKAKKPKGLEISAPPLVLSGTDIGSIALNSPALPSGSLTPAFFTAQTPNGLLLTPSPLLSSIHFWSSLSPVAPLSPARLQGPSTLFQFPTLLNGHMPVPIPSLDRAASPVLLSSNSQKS
# Procedure, shortened: as §1
# [15] = target: T11, ETV2 (Homo sapiens, UniProt O00321 1-342)
# T11 sequence: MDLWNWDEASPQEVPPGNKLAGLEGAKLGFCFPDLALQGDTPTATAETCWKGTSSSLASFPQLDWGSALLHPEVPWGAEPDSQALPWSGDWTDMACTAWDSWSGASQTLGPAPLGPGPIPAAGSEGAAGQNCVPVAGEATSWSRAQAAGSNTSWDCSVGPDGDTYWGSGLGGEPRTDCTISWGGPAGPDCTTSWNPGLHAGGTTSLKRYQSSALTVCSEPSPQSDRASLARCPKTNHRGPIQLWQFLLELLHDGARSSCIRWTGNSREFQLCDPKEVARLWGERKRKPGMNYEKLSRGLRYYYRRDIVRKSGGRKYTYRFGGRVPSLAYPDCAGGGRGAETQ
# Procedure, shortened: as §1
# [16] = target: T12, ETV3L (Homo sapiens, UniProt Q6ZN32 1-361)
# T12 sequence: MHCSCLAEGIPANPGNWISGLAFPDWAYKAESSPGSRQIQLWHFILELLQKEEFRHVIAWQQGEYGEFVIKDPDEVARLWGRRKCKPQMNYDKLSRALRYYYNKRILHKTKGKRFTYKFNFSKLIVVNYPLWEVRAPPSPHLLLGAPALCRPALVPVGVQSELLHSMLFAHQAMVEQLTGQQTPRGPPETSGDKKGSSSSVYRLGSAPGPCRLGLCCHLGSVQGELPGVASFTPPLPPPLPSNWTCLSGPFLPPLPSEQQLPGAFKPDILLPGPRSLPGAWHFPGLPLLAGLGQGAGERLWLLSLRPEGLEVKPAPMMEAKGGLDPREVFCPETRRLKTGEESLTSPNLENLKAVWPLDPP
# Procedure, shortened: as §1
# Chain of ELF4 (Q99607 whole entry): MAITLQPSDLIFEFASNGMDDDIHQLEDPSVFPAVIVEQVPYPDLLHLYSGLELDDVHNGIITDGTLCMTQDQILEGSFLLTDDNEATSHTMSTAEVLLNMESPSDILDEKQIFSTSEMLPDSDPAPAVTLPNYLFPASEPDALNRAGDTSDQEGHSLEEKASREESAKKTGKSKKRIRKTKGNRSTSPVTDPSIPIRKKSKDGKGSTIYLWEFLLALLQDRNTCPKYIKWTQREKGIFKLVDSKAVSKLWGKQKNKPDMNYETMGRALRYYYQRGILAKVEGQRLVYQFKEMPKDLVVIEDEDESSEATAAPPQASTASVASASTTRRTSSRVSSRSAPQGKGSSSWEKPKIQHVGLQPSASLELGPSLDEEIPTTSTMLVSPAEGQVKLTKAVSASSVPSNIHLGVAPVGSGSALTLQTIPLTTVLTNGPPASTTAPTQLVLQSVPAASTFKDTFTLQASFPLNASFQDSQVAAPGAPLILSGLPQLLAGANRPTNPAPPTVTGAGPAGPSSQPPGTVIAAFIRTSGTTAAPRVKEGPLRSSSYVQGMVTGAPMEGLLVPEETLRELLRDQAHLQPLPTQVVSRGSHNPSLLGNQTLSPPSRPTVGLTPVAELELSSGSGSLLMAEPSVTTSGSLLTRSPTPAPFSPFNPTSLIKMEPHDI
# Chain of ELF1 (P32519 whole entry): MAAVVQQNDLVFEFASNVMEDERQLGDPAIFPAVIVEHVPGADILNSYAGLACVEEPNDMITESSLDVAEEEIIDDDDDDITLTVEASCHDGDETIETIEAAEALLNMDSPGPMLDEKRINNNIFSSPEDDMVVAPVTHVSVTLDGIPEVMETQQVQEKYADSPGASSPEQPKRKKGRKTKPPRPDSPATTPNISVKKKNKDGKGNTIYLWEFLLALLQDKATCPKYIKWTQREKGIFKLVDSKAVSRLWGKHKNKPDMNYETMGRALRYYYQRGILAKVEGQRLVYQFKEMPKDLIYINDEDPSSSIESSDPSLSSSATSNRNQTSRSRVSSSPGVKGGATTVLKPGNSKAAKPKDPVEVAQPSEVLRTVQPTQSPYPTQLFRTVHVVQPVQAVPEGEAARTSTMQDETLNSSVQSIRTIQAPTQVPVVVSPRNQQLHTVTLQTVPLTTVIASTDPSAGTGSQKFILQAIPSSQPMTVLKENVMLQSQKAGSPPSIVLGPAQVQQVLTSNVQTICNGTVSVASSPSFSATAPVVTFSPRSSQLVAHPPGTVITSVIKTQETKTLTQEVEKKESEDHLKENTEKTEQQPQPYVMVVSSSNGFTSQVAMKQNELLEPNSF
# Chain of ETV6 (P41212 whole entry): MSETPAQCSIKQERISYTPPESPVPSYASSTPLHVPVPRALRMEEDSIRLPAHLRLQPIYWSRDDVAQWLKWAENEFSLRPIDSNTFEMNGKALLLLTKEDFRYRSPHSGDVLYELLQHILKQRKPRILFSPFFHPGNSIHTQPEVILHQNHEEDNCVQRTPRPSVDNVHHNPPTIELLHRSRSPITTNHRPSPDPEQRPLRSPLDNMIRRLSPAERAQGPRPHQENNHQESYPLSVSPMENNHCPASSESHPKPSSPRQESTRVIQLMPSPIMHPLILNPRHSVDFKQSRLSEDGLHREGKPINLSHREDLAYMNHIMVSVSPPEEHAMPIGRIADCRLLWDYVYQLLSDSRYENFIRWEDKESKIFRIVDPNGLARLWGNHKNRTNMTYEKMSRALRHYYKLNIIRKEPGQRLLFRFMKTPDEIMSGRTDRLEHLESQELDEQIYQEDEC
Sequence,binding signal [1],binding signal [2],binding signal [3],binding signal [4],binding signal [5],binding signal [6],binding signal [7],binding signal [8],binding signal [9],binding signal [10],binding signal [11],binding signal [12],binding signal [13],binding signal [14],binding signal [15],binding signal [16]
CACCTA,"1.06 fold enrichment (6-mer frequency, TF over GST control)","1.01 fold enrichment (6-mer frequency, TF over GST control)","1.04 fold enrichment (6-mer frequency, TF over GST control)","1.02 fold enrichment (6-mer frequency, TF over GST control)","1.05 fold enrichment (6-mer frequency, TF over GST control)","1.03 fold enrichment (6-mer frequency, TF over GST control)","1.09 fold enrichment (6-mer frequency, TF over GST control)","1.1 fold enrichment (6-mer frequency, TF over GST control)","1 fold enrichment (6-mer frequency, TF over GST control)","1.18 fold enrichment (6-mer frequency, TF over GST control)","1.06 fold enrichment (6-mer frequency, TF over GST control)","1.08 fold enrichment (6-mer frequency, TF over GST control)","1.02 fold enrichment (6-mer frequency, TF over GST control)",,,
CGCTAA,"1.01 fold enrichment (6-mer frequency, TF over GST control)","1.05 fold enrichment (6-mer frequency, TF over GST control)",,,,,,,,"1 fold enrichment (6-mer frequency, TF over GST control)",,,,"1 fold enrichment (6-mer frequency, TF over GST control)","1.09 fold enrichment (6-mer frequency, TF over GST control)","1 fold enrichment (6-mer frequency, TF over GST control)"
TAGGTA,"1.02 fold enrichment (6-mer frequency, TF over GST control)","1.06 fold enrichment (6-mer frequency, TF over GST control)",,,,,,,,"1.12 fold enrichment (6-mer frequency, TF over GST control)","1.08 fold enrichment (6-mer frequency, TF over GST control)","1.1 fold enrichment (6-mer frequency, TF over GST control)",,,,"1.01 fold enrichment (6-mer frequency, TF over GST control)"
